Assay outcomes as filed in PubChem BioAssay.
nsP2pro primary – CHIKV nsP2 protease inhibition, primary qHTS. Q8JUX6. FRET peptide cleavage, nsP2pro, fluorescence 1 h. Potency, µM (highest dose often 24.9 µM), for the others: at the top dose activity change, negative = inhibition, most hits filed as inhibitors. actives 1.1% (n = 31,000). AID 1964107; note: nearly all actives have a fitted effect of over 60% in size
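Enzyme 150 nM, substrate 2.5 uM (both final); Tris-HCl 10 mM pH 8.0 + 0.01% Tween 20; cpd up to 25 uM, 7 pts; 15 min preinc., 1 h RT; fluorescence ex 525/em 598.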
CHIKV nsP2 cell – cell-based CHIKV nsP2 protease inhibition, secondary. shares compounds with nsP2pro primary. cell-based CHIKV nsP2 protease reporter assay. Potency, µM (top dose mostly 51.1 µM), for the others: at the highest dose activity change, negative = inhibition, actives largely listed as inhibitors. actives 10% (n = 450); note: nearly all actives have a fitted effect of over 70% in size
Target sequence (Q8JUX6 220-798 limits assumed): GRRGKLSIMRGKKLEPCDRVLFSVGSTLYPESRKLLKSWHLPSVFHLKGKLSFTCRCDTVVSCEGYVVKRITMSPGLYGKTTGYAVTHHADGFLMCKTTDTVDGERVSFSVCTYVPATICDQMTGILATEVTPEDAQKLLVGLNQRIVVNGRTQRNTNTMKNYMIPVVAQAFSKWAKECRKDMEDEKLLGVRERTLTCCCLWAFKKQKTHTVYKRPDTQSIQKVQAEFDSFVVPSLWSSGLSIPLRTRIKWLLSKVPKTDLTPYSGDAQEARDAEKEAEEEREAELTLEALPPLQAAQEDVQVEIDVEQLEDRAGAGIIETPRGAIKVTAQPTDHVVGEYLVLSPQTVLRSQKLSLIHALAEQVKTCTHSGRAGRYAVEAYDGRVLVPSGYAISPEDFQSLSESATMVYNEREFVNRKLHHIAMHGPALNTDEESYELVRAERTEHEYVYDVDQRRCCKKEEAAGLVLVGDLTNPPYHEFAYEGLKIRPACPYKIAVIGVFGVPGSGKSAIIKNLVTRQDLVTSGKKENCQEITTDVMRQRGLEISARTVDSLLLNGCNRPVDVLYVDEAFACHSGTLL
NSP2 full ctr – selectivity test for CHIKV nsP2 protease inhibitors: full-length NSP2; shares compounds with nsP2pro primary; Full-length CHIKV NSP2 protease enzymatic counterscreen; Potency, µM (series often up to 50.7 µM), for the others: top-dose activity change, negative = inhibition, hits mostly inhibitors; actives 39% (n = 410); AID 1964101; note: nearly all actives have a fitted effect of over 65% in size
Furin counterscr – human furin inhibition, counterscreen for nsP2pro inhibitors; shares compounds with nsP2pro primary; actives 6% (n = 410); Recombinant human furin enzymatic counterscreen, fluorogenic substrate; Potency, µM (top dose mostly 50.6 µM), for the others: top-dose activity change, negative = inhibition, usual class: inhibitors
nsP2 NS23 pep – blocks CHIKV nsP2 protease cleavage of endogenous NS2/3 peptide. AID 1964103. Potency, µM (titrated, usually from 51 µM), for inactives: at the highest dose activity change, negative = inhibition, usual class: inhibitors. actives 34% (n = 410). shares compounds with nsP2pro primary. Purified CHIKV nsP2 protease, endogenous NS2/3 peptide cleavage; note: nearly all actives have a fitted effect of over 55% in size
Papain cs – inhibits papain in a CHIKV nsP2 protease selectivity counterscreen | shares compounds with nsP2pro primary | purified papain protease activity, enzymatic inhibition | Potency, µM (highest dose often 51 µM), without a hit: at the top dose activity change, negative = inhibition, actives largely listed as inhibitors | actives 5% (n = 410) | AID 1964104
nsP2pro conf qHTS – CHIKV nsP2 protease inhibition, confirmatory qHTS | CHIKV nsP2 protease enzymatic activity, qHTS | Potency, µM (series often up to 25.5 µM), for the others: at the highest dose activity change, negative = inhibition, actives largely listed as inhibitors | actives 43% (n = 410) | shares compounds with nsP2pro primary; note: nearly all actives have a fitted effect of over 75% in size
HCV NS3 4A cs – HCV NS3/4A protease inhibition, counterscreen; shares compounds with nsP2pro primary; Potency, µM (titrated, usually from 50.9 µM), most hits filed as inhibitors; HCV NS3/4A protease biochemical counterscreen; actives 20% (n = 410); note: nearly all actives have a fitted effect of over 55% in size
* marks the source's active call; other numbers are inactive results; [ ] = remark or other dose. The sample as a whole holds a higher share of hits than the screen did. Calls come from the whole dose curve. % is set by controls: 0 for no effect and ±100 for the full control effect; potency is the fitted concentration of half-maximal effect.

How did CO[C@H]1C[C@H](O[C@@H]2[C@H](C)O[C@H](O[C@@H]3/C(C)=C/C[C@@H]4C[C@@H](C[C@]5(C=C[C@H](C)[C@@H](C6CCCCC6)O5)O4)OC(=O)[C@@H]4C=C(C)C(O)[C@H]5OC/C(=C\C=C\[C@@H]3C)[C@]54O)C[C@@H]2OC)O[C@@H](C)[C@@H]1O (some centres undefined) do in these assays?
nsP2pro primary: -11%

Results for COc1ccccc1C(=O)N1CCC(Cc2nncn2-c2ccccc2)CC1 ?
nsP2pro primary: 3%

How did O=C1C=CC2OC(c3ccccc3)C(O)C2O1 (centres undefined) do in these assays?
nsP2pro primary: inconclusive; CHIKV nsP2 cell: inconclusive; NSP2 full ctr: inconclusive; Furin counterscr: -4%; nsP2 NS23 pep: inconclusive; Papain cs: -9%; nsP2pro conf qHTS: inconclusive; HCV NS3 4A cs: inconclusive

Results for FC(F)(F)c1ccccc1-c1nc(NCc2ccc(-c3cccnc3)cc2)c2sccc2n1 ?
nsP2pro primary: -3%

How did c1nc(NCC2CCCCC2)c2cc(-c3ccc4c(c3)OCO4)ccc2n1 do in these assays?
nsP2pro primary: inactive

How did O=C(c1ccc(CN2C(=O)NC3(CCOCC3)C2=O)cc1)N1CCc2ccccc2C1 do in these assays?
nsP2pro primary: 1%

Results for O=C1Nc2ccccc2CN(Cc2ccccc2)C12CCNC2 (centres undefined) ?
nsP2pro primary: inconclusive; CHIKV nsP2 cell: 43%

What do the screens show for `CN(C)c1cc(NC(=O)CNC(C)(C)C)c(O)c2c1C[C@H]1C[C@H]3[C@H](N(C)C)C(=O)C(C(N)=O)=C(O)[C@]3(O)C(=O)C1=C2O`?
nsP2pro primary: 130%

Results for C=C[C@]1(C)C[C@@H](OC(=O)CSC2C[C@H]3CC[C@@H](C2)N3C)C2(C)[C@H](C)CCC3(CCC(=O)[C@H]32)[C@@H](C)[C@@H]1O (some centres undefined) ?
nsP2pro primary: 11%

What do the screens show for `C=C1C(=O)O[C@@H]2C[C@]3(C)[C@@H](CCC(C)=O)[C@@H]3C[C@H]12`?
nsP2pro primary: 17%

How did Cc1ccc(CNC(=O)c2ccc(Cn3c(SCc4ccc(F)cc4)nc4cccnc43)cc2)o1 do in these assays?
nsP2pro primary: inconclusive; CHIKV nsP2 cell: -16%

What do the screens show for `O=C(NCc1ccnc2[nH]ccc12)c1cncc(Br)c1`?
nsP2pro primary: -24%[39.2 µM]

Results for COc1ccc(-c2noc(CC(=O)O)c2-c2ccc(OC)cc2)cc1 ?
nsP2pro primary: -4%

Results for CNc1nc2c(s1)C(c1ccccc1F)CC(=O)N2 (centres undefined) ?
nsP2pro primary: 1.6µM*; CHIKV nsP2 cell: 8%; NSP2 full ctr: 3.3µM*; Furin counterscr: -9%; nsP2 NS23 pep: 4.6µM*; Papain cs: 14%; nsP2pro conf qHTS: 2.8µM*; HCV NS3 4A cs: inconclusive

Results for CCOC(=O)Cn1cccc1-c1nc(-c2ccc(OC)cc2)c(-c2ccc(OC)cc2)s1 ?
nsP2pro primary: 6.2µM*; CHIKV nsP2 cell: -5%; NSP2 full ctr: inconclusive; Furin counterscr: -10%; nsP2 NS23 pep: -3%; Papain cs: 7%; nsP2pro conf qHTS: 10%; HCV NS3 4A cs: inactive

Results for Cc1ccc(S(=O)(=O)Nc2ccc(F)cc2C(=O)Nc2nc(-c3ccccc3)cs2)cc1 ?
nsP2pro primary: inactive

How did Cc1cccc2c3c(ccc12)C1=C(C(=O)C3=O)[C@@H](C)CO1 do in these assays?
nsP2pro primary: inconclusive; CHIKV nsP2 cell: -15%; NSP2 full ctr: 10µM*; Furin counterscr: -16%; nsP2 NS23 pep: inconclusive; Papain cs: inconclusive; nsP2pro conf qHTS: 10µM*; HCV NS3 4A cs: inactive

How did Cc1ccc(-c2csc3ncnc(Sc4nnnn4C)c23)cc1 do in these assays?
nsP2pro primary: inactive
